Measurements from ChEMBL document CHEMBL3988442, “University of Dundee, Small-Polar-MMV Screening Library” (2021).

What was measured:
[1] = molecular target: T1, Aspartate--tRNA(Asp/Asn) ligase (Mycobacterium tuberculosis (strain ATCC 25618 / H37Rv)) (UniProt P9WFW3); assay: Assay for Asp RNA synthetase-1 from Mycobacterium tuberculosis; format: functional; set-up: scale not given: direction of the effect not stated beside the values; settings: 30 µM; further: in the data most compounds retested in dose-response had high values
T1 sequence (whole entry): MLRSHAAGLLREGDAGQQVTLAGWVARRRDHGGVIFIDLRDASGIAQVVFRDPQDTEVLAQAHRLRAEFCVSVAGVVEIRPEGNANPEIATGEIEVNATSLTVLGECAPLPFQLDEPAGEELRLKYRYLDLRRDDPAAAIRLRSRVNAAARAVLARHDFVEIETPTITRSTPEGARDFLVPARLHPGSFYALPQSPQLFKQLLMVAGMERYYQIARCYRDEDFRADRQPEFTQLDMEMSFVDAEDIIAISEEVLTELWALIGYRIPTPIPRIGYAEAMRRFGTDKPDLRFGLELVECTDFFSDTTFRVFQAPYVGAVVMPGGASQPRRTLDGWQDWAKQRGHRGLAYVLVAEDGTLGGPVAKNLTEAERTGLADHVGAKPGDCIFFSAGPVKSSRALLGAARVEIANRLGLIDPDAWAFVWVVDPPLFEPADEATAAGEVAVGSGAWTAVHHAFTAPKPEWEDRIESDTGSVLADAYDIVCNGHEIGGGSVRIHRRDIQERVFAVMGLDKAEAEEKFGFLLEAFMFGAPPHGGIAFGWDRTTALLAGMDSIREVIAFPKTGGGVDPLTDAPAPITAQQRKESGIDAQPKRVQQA

[2] = molecular target: Shiga toxin 2 (Escherichia coli O157:H7) (UniProt P09385+P09386); assay: E. coli 0.157:H7 Shiga Toxin SOP - stx2 screening assay; format: functional; set-up: scale not given: direction of the effect not stated beside the values; settings: 30 µM

Compound	Percent Effect [1] [%]	Percent Effect [2] [%]
O=C(c1ccnnc1)N1C[C@@H](OCC2CCCC2)[C@H]2OCCC[C@H]21	7.95	-3.97
O=C(CCN1CCCN(c2nccs2)CC1)NCC1CCCCC1	-3.75	-2.79
N#Cc1ncn(CCC(=O)Nc2ccc(Cl)cc2F)n1	10.4	-41
CC1(C)CN(C(=O)NCCc2ccn(-c3ccccc3)n2)CCO1	2.57	16.6
COC[C@@H]1CC[C@H]2[C@H](CCN2C(=O)c2ccncc2F)O1	3.94	7.83
Cc1ncc(CNCC2CCCN2c2cccnn2)s1 (stereo not given)	0.684	-14.7
CCc1nccn1C1CCCN(C(=O)c2ccc3[nH]cnc3c2)C1 (stereo not given)	0.869	11.5
CCc1ccc(C(=O)NC2CCN(c3cnn(C)c3)C2=O)o1 (stereo not given)	3.57	-7.19
CC(C)n1cc(C(=O)N2Cc3ccccc3OC3(CCOCC3)C2)cn1	-1.29	-21.7
COC(=O)CC(c1ccccc1)c1oc(C)cc(=O)c1O (stereo not given)	-2.11	-6.67
CN(C)c1cc(CNC(=O)c2ccc(F)cc2F)ccn1	-4.92	-51.7
CCc1n[nH]c(C2CN(C(=O)c3ccsc3)CCO2)n1 (stereo not given)	-7.75	21.9
Cc1ccc(N2CCCC(NCc3ccncc3)C2)nn1 (stereo not given)	0.131	-14.5
O=C(Nc1ccccn1)C1CC(=O)N(Cc2ccccn2)C1 (stereo not given)	2.43	-18.5
Cc1nn(C)c(N2CCOCC2)c1CNCc1ccnc(N(C)C)c1	-1.27	25.6
CSCCNC(=O)c1ccc(OC2CCN(CC(C)(C)C)CC2)c(Cl)c1	1.62	-38.1
c1ccc(-c2cc(CN3CCC(c4ccn[nH]4)CC3)on2)cc1	2.46	-49.6
OC(CN1CCOCC1)CN1CCc2c(ncn2C2CC2)C1 (stereo not given)	-8.33	-43.3
CC(C)c1noc(C(C)N2CCN(Cc3ccsc3)CC2)n1 (stereo not given)	-3.93	27.9
Cc1cccc(C(=O)NCc2ccc(S(N)(=O)=O)cc2)n1	-0.577	-16.4
